# Measured values reported in PubChem BioAssay AID1520 (The Scripps Research Institute Molecular Screening Center, 2009).
# Some of the results follow. The source made the active and inactive calls.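 How the source made its calls: active means cell growth inhibition above the hit limit set in the earlier mutant JAK2 cell screen (cut at about 27% in these data); inactive means the rest.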
# Assay: growth loss in parental Ba/F3 cells – cell-based, murine pro-B, CellTiter-Glo luminescence, counter-screen for JAK2V617F inhibitor project (AID 1520);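 further: plate controls were DMSO-treated cells for no effect and JAK Inhibitor I control wells for full effect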
# Conditions: Ba/F3 parental viability, at 5.6 µM, stronger effect = higher value
smiles,measurement,value
CN(C)CC1Oc2ccccc2OC1(O)c1ccccc1 (stereo unspecified),inhibition,34.6% (active)
